We go through 17 compounds from PubChem BioAssay (NCATS).

Inconclusive results are not listed. Unmarked numbers belong to inactive results. The source made the active and inactive calls. Calls come from the whole dose curve; as a rule, active = well fitted inhibition curve with a large enough effect; inconclusive = small, poorly fitted or top-dose-only effect; inactive = flat fitted curve, though single readings scatter.

Holding throughout (assay): qHTS profiling for inhibitors of Plasmodium falciparum proliferation (AID 504749); note: nearly all actives have a fitted effect of over 60% in size;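 for activity, negative = inhibition: 0% = DMSO vehicle and full inhibition = artemisinin control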
Common to all, as to settings: P. falciparum in erythrocytes, SYBR Green DNA, 72 h; series mostly up to 28.7 µM

In test [1] the test system is DIV14. A digest of the protocol: (§1)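 Fluorescence of SYBR Green-bound parasite DNA, read at 485/535 nm, served as the growth measure. Infected erythrocytes were cultured with compound 72 h; artemisinin (0.29 uM) and DMSO wells defined the normalization range.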
Test [2] concerns DIV17. The gist of the method:
as §1

For test [3], the system named is Dd2. A digest of the protocol: as §1
Test [4] has as its system ECU. A digest of the protocol: as §1
The test system of test [5] is FAB9. A digest of the protocol:
as §1

Test [6] has as its system GB4. A digest of the protocol:
as §1

The subject of test [7] is HB3. A digest of the protocol: as §1
For test [8], the system named is JCK. The gist of the method:
as §1

Test [9] concerns ICS. A digest of the protocol:
as §1

In test [10] the test system is DIV30. A digest of the protocol:
as §1
Potency is the fitted concentration of half-maximal effect.

Take `CCOP(=S)(OCC)Oc1ccc2c(C)c(Cl)c(=O)oc2c1`: the Potency entry in test [1], in test [2], in test [3], in test [4], in [5] and in [6] was “inactive” in each case. The Potency result in [7] and in [8] was “inactive” in each case.

As for `O=C1c2ccccc2C(=O)c2ccccc21`, the values for the Potency in [7] and in test [9] were 11.2 µM (active) and 3.55 µM (active), respectively. Besides, in test [8], the Potency result is “inactive”.

On to `Oc1ccc(Cl)cc1`, for which the Potency result in [1], in [2], in test [10], in test [3], in test [4] and in test [5] was “inactive” each time. Besides, the Potency entry in [6], in test [7], in [9] and in [8] was “inactive” each time.

Take `Cc1nnc2n1-c1ccc(Cl)cc1C(c1ccccc1)=NC2`: the Potency result in test [1], in test [2], in test [3], in test [4], in test [5] and in [6] was “inactive” in each case. In addition, the Potency entry in test [7] is “inactive”. In addition, the Potency in test [9] is 8.91 µM (active).

Consider `O=C1c2ccccc2C(=O)C1C(=O)C(c1ccccc1)c1ccccc1`, for which the Potency result in test [1], in test [2], in test [10], in [3], in [4] and in test [5] was “inactive” in each case. In addition, the Potency entry in test [7] and in [8] was “inactive” throughout.

As for `Clc1cccc(SC2CCNCC2)n1`, the Potency result in [1], in [2], in test [10], in test [3], in test [4] and in test [5] was “inactive” in each case. Also, the Potency entry in test [6], in test [7], in test [9] and in test [8] was “inactive” each time.

As for `NCCc1ccc(O)cc1`, the Potency result in test [1], in [2], in [10], in test [3], in [4] and in test [5] was “inactive” each time. Besides, the Potency result in [6], in test [7], in test [9] and in test [8] was “inactive” each time.

Take `c1ccc2c(c1)sc1ccccc12`: the Potency entry in test [1], in [2], in test [10], in test [3], in test [4] and in [5] was “inactive” in each case. The Potency entry in test [6], in test [7], in test [9] and in [8] was “inactive” each time.

With `C=C(C)[C@H]1CN[C@H](C(=O)O)[C@H]1CC(=O)O`, the Potency entry in test [1], in test [2], in [10], in [3], in test [4] and in test [5] was “inactive” each time. In addition, the Potency result in test [6], in test [7], in test [9] and in test [8] was “inactive” in each case.

In the case of `COc1ccc2c(c1OC)C(=O)O[C@H]2[C@@H]1c2cc3c(cc2CCN1C)OCO3`, the Potency entry in test [1], in test [2], in test [10] and in [6] was “inactive” each time.

Turning to `O=C1CN=C(c2ccccc2)c2cc([N+](=O)[O-])ccc2N1`, the Potency entry in [2], in test [10], in [3], in test [4], in test [5] and in [6] was “inactive” in each case. In addition, the Potency entry in test [7], in [9] and in [8] was “inactive” throughout.

For the compound `CCCCC/C=C\C/C=C\C/C=C\C/C=C\CCCC(=O)NCC(=O)O`, the activity, negative = inhibition is 7.6% [at 2.67 µM] in test [1]; 1.26% [at 2.67 µM] in test [2]; -7.28% [at 2.67 µM] in [10]; 0.222% [at 2.67 µM] in test [3]; -2.86% [at 2.67 µM] in test [4]; 0.295% [at 2.67 µM] in test [5]. Further, the activity, negative = inhibition was 5.94% [at 2.67 µM] in test [6], -4.91% [at 2.67 µM] in test [7], -4.84% [at 2.67 µM] in test [9] and 0.614% [at 2.67 µM] in [8].

Regarding `COC(=O)C(c1ccccc1)C1CCCCN1` (stereo not given), the Potency result in [10], in [4], in test [5], in test [7], in test [9] and in [8] was “inactive” in each case.

For `CN1C(=O)COc2c(C(=O)NC3CN4CCC3CC4)cc(Cl)cc21` (stereo not given), the Potency entry in [1], in test [2], in [10], in [3], in [4] and in test [5] was “inactive” in each case. The Potency result in test [6], in test [7], in test [9] and in test [8] was “inactive” each time.

Consider `COC1CC(=C(c2cccs2)c2cccs2)C[N+](C)(C)C1` (stereo not given), for which the Potency in [4] is 8.91 µM (active); in [6] it was 7.57 µM (active); in test [7] it was 8.91 µM (active); in test [9] it was 3.98 µM (active).

As to `CC(C)(C)NCC(O)c1cc(Cl)c(N)c(C(F)(F)F)c1` (stereo not given), the Potency in test [1] is 6.01 µM (active); in test [2], 7.57 µM (active); in test [3], 12.6 µM (active); in test [4], 5.01 µM (active); in test [6] it was 12 µM (active); in test [9] it was 4.47 µM (active). Further, in test [8], the Potency was 11.2 µM (active). The Potency result in test [5] is “inactive”.

For the compound `Nc1ccc([As](=O)(O)O)cc1`, the Potency entry in test [1], in test [2], in [10], in test [4], in [5] and in test [7] was “inactive” in each case. Also, the Potency result in test [8] is “inactive”.
